Targets include RELARELA (p65 homodimer) (Homo sapiens, UniProt Q04206 1-307); p50p50 homodimer (Homo sapiens, UniProt P19838 7-356); RELB subunit;p50 subunit (Homo sapiens;Homo sapiens, UniProt Q01201;P19838 120-401;7-356).
Assay in all cases: protein binding microarray; high values mean tight binding
Settings in all cases: dsDNA, one strand shown

The next experiment addresses T1, p52p52 homodimer (Homo sapiens, UniProt Q00653 4-332).
T1 sequence: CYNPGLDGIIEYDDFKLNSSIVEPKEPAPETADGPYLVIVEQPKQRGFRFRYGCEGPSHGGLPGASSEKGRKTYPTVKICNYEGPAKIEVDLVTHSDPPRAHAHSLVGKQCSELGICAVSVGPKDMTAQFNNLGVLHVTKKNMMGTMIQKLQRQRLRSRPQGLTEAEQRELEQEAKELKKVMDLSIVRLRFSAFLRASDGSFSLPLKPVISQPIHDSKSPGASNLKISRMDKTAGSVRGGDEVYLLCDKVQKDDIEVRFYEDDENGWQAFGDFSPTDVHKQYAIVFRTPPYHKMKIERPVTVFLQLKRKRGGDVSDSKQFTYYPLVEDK

Experiment [1] has as its target RELA (p65) subunit of heterodimer;p50 subunit (Homo sapiens;Homo sapiens, UniProt Q04206;P19838 1-307;7-356).
The target of experiment [2] is RELA (p65) subunit of heterodimer;p52 subunit (Homo sapiens;Homo sapiens, UniProt Q04206;Q00653 1-307;4-332).
The next experiment concerns the target T2, RELB subunit;p52 subunit (Homo sapiens;Homo sapiens, UniProt Q01201;Q00653 120-401;4-332).
T2 sequence 1: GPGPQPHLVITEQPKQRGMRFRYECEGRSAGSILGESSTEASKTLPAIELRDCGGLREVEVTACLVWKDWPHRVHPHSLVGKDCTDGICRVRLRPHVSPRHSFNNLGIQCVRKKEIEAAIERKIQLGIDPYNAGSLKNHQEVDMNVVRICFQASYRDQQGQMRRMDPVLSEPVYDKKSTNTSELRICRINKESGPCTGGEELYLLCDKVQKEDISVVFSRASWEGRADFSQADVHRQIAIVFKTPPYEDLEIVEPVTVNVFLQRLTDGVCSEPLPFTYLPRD
T2 sequence 2: T1 sequence

Experiment [3] deals with C-Rel subunit;p50 subunit (Homo sapiens;Homo sapiens, UniProt Q04864;P19838 1-285;7-356).
The target in experiment [4] is T3, C-Rel subunit;p52 subunit (Homo sapiens;Homo sapiens, UniProt Q04864;Q00653 1-285;4-332).
T3 sequence 1: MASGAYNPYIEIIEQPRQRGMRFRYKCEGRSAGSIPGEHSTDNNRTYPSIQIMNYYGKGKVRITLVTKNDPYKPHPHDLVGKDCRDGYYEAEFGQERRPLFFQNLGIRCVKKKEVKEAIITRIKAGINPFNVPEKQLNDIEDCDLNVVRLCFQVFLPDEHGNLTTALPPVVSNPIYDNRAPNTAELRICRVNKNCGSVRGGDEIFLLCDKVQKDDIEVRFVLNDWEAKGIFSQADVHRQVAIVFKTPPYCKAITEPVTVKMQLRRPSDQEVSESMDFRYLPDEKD
T3 sequence 2: T1 sequence

Sequence of p50p50 homodimer (P19838 7-356): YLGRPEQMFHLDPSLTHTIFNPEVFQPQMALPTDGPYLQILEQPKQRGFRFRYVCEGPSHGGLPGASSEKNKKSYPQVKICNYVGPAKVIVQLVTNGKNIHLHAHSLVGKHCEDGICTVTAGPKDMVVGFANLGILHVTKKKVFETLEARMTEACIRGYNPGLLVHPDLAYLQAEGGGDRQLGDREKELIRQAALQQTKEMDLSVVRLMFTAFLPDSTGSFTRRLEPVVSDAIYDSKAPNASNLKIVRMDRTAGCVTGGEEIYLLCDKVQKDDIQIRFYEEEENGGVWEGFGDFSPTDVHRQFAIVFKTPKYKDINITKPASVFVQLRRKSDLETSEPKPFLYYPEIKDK
Sequence of RELA (p65) subunit of heterodimer;p50 subunit (Q04206 1-307, chain 1 of 2): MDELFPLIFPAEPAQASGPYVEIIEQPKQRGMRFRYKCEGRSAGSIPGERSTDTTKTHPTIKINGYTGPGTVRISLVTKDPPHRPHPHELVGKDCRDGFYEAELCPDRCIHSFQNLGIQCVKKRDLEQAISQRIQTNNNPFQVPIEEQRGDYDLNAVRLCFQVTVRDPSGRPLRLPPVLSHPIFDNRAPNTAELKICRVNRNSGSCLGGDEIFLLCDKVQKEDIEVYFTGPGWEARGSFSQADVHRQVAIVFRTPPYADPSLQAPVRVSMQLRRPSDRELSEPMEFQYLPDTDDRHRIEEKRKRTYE
Sequence of RELA (p65) subunit of heterodimer;p50 subunit (P19838 7-356, chain 2 of 2): as the sequence (P19838 7-356) above
Sequence of RELARELA (p65 homodimer) (Q04206 1-307): as the sequence (Q04206 1-307, chain 1 of 2) above

As for GAGGGTGTCCC, the binding signal was determined as 0.223 z-score with RELARELA (p65 homodimer); 0.0932 z-score in the experiment with p50p50 homodimer; 0.206 z-score with p52p52 homodimer; 0.366 z-score in experiment [1]; 0.191 z-score in experiment [2]; 0.314 z-score in the experiment with RELB subunit;p50 subunit. The figures for the binding signal (with RELB subunit;p52 subunit; in experiment [3]; in [4]) were 0.399 z-score, 0.469 z-score and 0.107 z-score, respectively.
On to GGAGTGACCCC, for which the binding signal with RELARELA (p65 homodimer) was -0.389 z-score; in the experiment with p50p50 homodimer it was -0.505 z-score; with p52p52 homodimer it was -0.461 z-score; in experiment [1], -0.353 z-score; in [2], -0.178 z-score; in the experiment with RELB subunit;p50 subunit, -0.399 z-score. In addition, the binding signal is -0.304 z-score in the experiment with RELB subunit;p52 subunit, -0.367 z-score in experiment [3] and -0.254 z-score in [4].
As to GGGGACACCCC, the binding signal amounted to 0.873 z-score with RELARELA (p65 homodimer); 0.656 z-score with p50p50 homodimer; 2.83 z-score with p52p52 homodimer; 1.56 z-score in experiment [1]; 2.26 z-score in experiment [2]; 1.68 z-score with RELB subunit;p50 subunit. The binding signal with RELB subunit;p52 subunit worked out at 2.1 z-score; in [3], 1.26 z-score; in experiment [4], 2.35 z-score.
For CAGAATCTCCC, the binding signal is 0.546 z-score with RELARELA (p65 homodimer); 0.713 z-score in the experiment with p50p50 homodimer; -0.063 z-score with p52p52 homodimer; 0.636 z-score in experiment [1]; 0.291 z-score in experiment [2]; 0.641 z-score in the experiment with RELB subunit;p50 subunit. Moreover, the figures for the binding signal (in the experiment with RELB subunit;p52 subunit; in experiment [3]; in experiment [4]) were 0.396 z-score, 0.223 z-score and 0.378 z-score, respectively.
For CGGTGAGCCCC, the binding signal with RELARELA (p65 homodimer) is -0.508 z-score; with p50p50 homodimer, 0.0715 z-score; in the experiment with p52p52 homodimer, -0.0385 z-score; in experiment [1], -0.0467 z-score; in experiment [2], 0.0767 z-score; in the experiment with RELB subunit;p50 subunit, -0.0666 z-score. Besides, the figures for the binding signal (with RELB subunit;p52 subunit; in [3]; in experiment [4]) were 0.236 z-score, 0.3 z-score and 0.314 z-score, respectively.
In the case of CAAAGGGTCCC, the binding signal in the experiment with RELARELA (p65 homodimer) was -0.377 z-score; with p50p50 homodimer it was -0.186 z-score; with p52p52 homodimer it was -0.0557 z-score; in experiment [1], -0.357 z-score; in experiment [2] it was -0.288 z-score; with RELB subunit;p50 subunit, 0.0439 z-score. Further, the binding signal with RELB subunit;p52 subunit was -0.0611 z-score; in [3], -0.397 z-score; in experiment [4], -0.359 z-score.
With GGATATGCCCT, the binding signal in the experiment with RELARELA (p65 homodimer) was 0.304 z-score; with p50p50 homodimer, -1.18 z-score; with p52p52 homodimer it was -0.574 z-score; in [1], -0.276 z-score; in [2], -0.49 z-score; with RELB subunit;p50 subunit, -0.93 z-score. Moreover, the figures for the binding signal (with RELB subunit;p52 subunit; in experiment [3]; in experiment [4]) were -0.689 z-score, -0.384 z-score and -0.294 z-score, respectively.
As for GAAGACACCCC, the binding signal was -0.516 z-score in the experiment with RELARELA (p65 homodimer); -0.135 z-score with p50p50 homodimer; -0.303 z-score with p52p52 homodimer; -0.324 z-score in experiment [1]; -0.316 z-score in experiment [2]; -0.183 z-score with RELB subunit;p50 subunit. Besides, the values for the binding signal (with RELB subunit;p52 subunit; in experiment [3]; in experiment [4]) were 0.105 z-score, -0.163 z-score and -0.242 z-score, respectively.
Take AGGGGATCCCT: the binding signal with RELARELA (p65 homodimer) amounted to 1.82 z-score; with p50p50 homodimer, 1.11 z-score; with p52p52 homodimer, 2.11 z-score; in experiment [1], 2.32 z-score; in experiment [2] it was 1.95 z-score; with RELB subunit;p50 subunit, 1.58 z-score. For the same sequence, the figures for the binding signal (with RELB subunit;p52 subunit; in experiment [3]; in [4]) were 1.57 z-score, 1.42 z-score and 2.29 z-score, respectively.
AGGGTTGCCCT: the binding signal in the experiment with RELARELA (p65 homodimer) is -0.236 z-score; with p50p50 homodimer it was -1.22 z-score; with p52p52 homodimer, -0.523 z-score; in experiment [1], -0.681 z-score; in [2], -0.727 z-score; with RELB subunit;p50 subunit it was -0.807 z-score. The figures for the binding signal (in the experiment with RELB subunit;p52 subunit; in experiment [3]; in [4]) were -0.774 z-score, -0.341 z-score and -0.29 z-score, respectively.
In the case of GAGGGAGCCCT, the binding signal with RELARELA (p65 homodimer) was -0.902 z-score; with p50p50 homodimer it was -0.904 z-score; with p52p52 homodimer it was -0.464 z-score; in experiment [1], -0.859 z-score; in experiment [2] it was -0.736 z-score; with RELB subunit;p50 subunit, -0.793 z-score. The binding signal is -0.682 z-score with RELB subunit;p52 subunit, -1.28 z-score in [3] and -0.682 z-score in [4].
For the sequence CAAATTACCCT, the binding signal with RELARELA (p65 homodimer) was determined as 0.402 z-score; in the experiment with p50p50 homodimer, 1.05 z-score; with p52p52 homodimer, 0.802 z-score; in experiment [1], 0.662 z-score; in [2] it was 0.929 z-score; with RELB subunit;p50 subunit it was 0.64 z-score. Also, the binding signal in the experiment with RELB subunit;p52 subunit is 0.781 z-score; in experiment [3], 0.509 z-score; in experiment [4] it was 0.784 z-score.
Take GGGATAGTCCC: the binding signal with RELARELA (p65 homodimer) came out at 2.07 z-score; with p50p50 homodimer it was 0.707 z-score; with p52p52 homodimer, 2.94 z-score; in experiment [1], 1.82 z-score; in experiment [2], 2.15 z-score; in the experiment with RELB subunit;p50 subunit it was 1.87 z-score. Further, the binding signal came to 1.6 z-score in the experiment with RELB subunit;p52 subunit, 1.32 z-score in [3] and 1.96 z-score in experiment [4].
With GAAAGTGCCCC, the binding signal was 0.518 z-score with RELARELA (p65 homodimer); 0.277 z-score in the experiment with p50p50 homodimer; 0.105 z-score in the experiment with p52p52 homodimer; 0.655 z-score in experiment [1]; 0.365 z-score in experiment [2]; 0.443 z-score with RELB subunit;p50 subunit. Besides, the binding signal with RELB subunit;p52 subunit was 0.479 z-score; in experiment [3], 0.607 z-score; in [4], 0.511 z-score.
Regarding CGGGGACCCCT, the binding signal in the experiment with RELARELA (p65 homodimer) was -0.0408 z-score; with p50p50 homodimer, 0.724 z-score; with p52p52 homodimer, 0.639 z-score; in [1], 0.43 z-score; in experiment [2], 0.693 z-score; in the experiment with RELB subunit;p50 subunit, 0.578 z-score. Also, the binding signal with RELB subunit;p52 subunit was 0.906 z-score; in [3] it was 0.478 z-score; in experiment [4], -0.0336 z-score.

Source of the values: PMC3218832.
